Compounds with a hit are over-represented: about 2.4% of the library has one in this group of screens.
PHOSPHO1 block: PHOSPHO1 (human) inhibition | Q8TCT1 | recombinant PHOSPHO1, absorbance phosphatase assay | inhibition, % at 13.3 µM | 290,000 compounds, 1.1% hits; in the data active = inhibition above about 60%
Target sequence (Q8TCT1 whole entry, looked up): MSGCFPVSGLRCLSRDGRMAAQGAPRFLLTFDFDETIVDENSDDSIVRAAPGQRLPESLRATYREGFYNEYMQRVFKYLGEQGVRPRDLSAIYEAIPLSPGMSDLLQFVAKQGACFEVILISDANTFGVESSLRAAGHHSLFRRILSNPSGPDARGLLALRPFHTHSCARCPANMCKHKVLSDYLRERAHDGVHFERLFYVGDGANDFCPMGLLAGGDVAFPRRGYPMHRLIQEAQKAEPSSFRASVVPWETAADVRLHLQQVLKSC
eIF4H FP inh: inhibitors of RNA binding by human eIF4H. eIF4H fluorescence polarization binding assay. inhibition, % at 35 µM. 290,000 compounds, 0.94% hits;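 note: calls also rest on retests at 20 µM and on dose response follow-up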
Efa HMGR inh: inhibitors of class II HMG-CoA reductase from Enterococcus faecalis | purified E. faecalis HMGR, NADPH absorbance 340 nm kinetic | inhibition, % at 10 µM | 190,000 compounds, 0.41% hits;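 active = inhibition above a set limit, the median over all tested compounds plus 3 SD, cut at about 9.5% in these data; inconclusive = no clear call, values can overlap the other calls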;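 note: enzyme runs in reverse so mevalonate oxidation gives rising NADPH absorbance; 0% = complete reaction with DMSO and 100% = background rate lacking mevalonate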
MLLE-PAM2 inh: blocks PAM2 peptide binding to the PABP1 MLLE domain. AID 588489. P11940. 360,000 compounds, 0.36% hits. GST-MLLE / FITC-PAM2 fluorescence polarization. inhibition, % at 20 µM; in the data active = inhibition above about 35%, passing the limit was not always enough;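 note: plate controls were DMSO wells with GST-MLLE for no effect and wells lacking GST-MLLE protein for full effect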
PABP FP inh: blocks human PABP binding to poly(A) RNA | fluorescence polarization | 290,000 compounds, 1% hits | P11940 | calls only at 35 µM;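 note: calls also rest on retests at 20 µM and on dose response follow-up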
Numbers without * were called inactive. Unless noted, the rule behind the calls is not given here.

Results for Cc1ccccc1-n1c(SCC(=O)c2cc(C)n(C)c2C)nnc1-c1ccncc1 ?
PHOSPHO1 block: 93*; eIF4H FP inh: 42; Efa HMGR inh: -5; MLLE-PAM2 inh: -60; PABP FP inh: inactive

What do the screens show for `Cc1c(N2C(=O)c3ccc4c5c(ccc(c35)C2=O)CC4)c(=O)n(-c2ccccc2)n1C`?
PHOSPHO1 block: 78*; eIF4H FP inh: 93*; Efa HMGR inh: 0; MLLE-PAM2 inh: 3; PABP FP inh: active

Results for CCOC(=O)c1ccc2nc(CCC(=O)N[C@H](C(=O)OC)C(C)C)c(=O)n(CC)c2c1 ?
PHOSPHO1 block: 57; eIF4H FP inh: 78; Efa HMGR inh: -1; MLLE-PAM2 inh: -6; PABP FP inh: inactive

Results for COc1ccc(NC(=O)c2ccco2)cc1N ?
PHOSPHO1 block: 32; eIF4H FP inh: 92*; Efa HMGR inh: 0; MLLE-PAM2 inh: -2; PABP FP inh: active

Results for CNc1cnc(-c2cccc(C(=O)N3CCOCC3)c2)cn1 ?
MLLE-PAM2 inh: -8

How did Cc1cc(OCC(=O)Nc2ccc3oc(=O)ccc3c2)ccc1Cl do in these assays?
PHOSPHO1 block: 24; eIF4H FP inh: -12; MLLE-PAM2 inh: -10; PABP FP inh: inactive

What do the screens show for `O=C(/C=C/c1cccs1)NC(=S)NNC(=O)c1ccccc1O`?
PHOSPHO1 block: -32; eIF4H FP inh: 14; Efa HMGR inh: -3; MLLE-PAM2 inh: -11; PABP FP inh: inactive

How did CCC1CCCCN1Cc1ccc(CNS(=O)(=O)c2ccc3c(c2)oc(=O)n3C)o1 (stereo not given) do in these assays?
PHOSPHO1 block: -2; eIF4H FP inh: 55*; Efa HMGR inh: 0; MLLE-PAM2 inh: -9; PABP FP inh: active

What do the screens show for `O=c1oc(-c2cccnc2)nc2ccccc12`?
PHOSPHO1 block: 13; eIF4H FP inh: 5; Efa HMGR inh: -4; MLLE-PAM2 inh: -2; PABP FP inh: inactive

How did O=C1N=C(N2CCOCC2)S/C1=C1\C(=O)N(Cc2ccccc2)c2ccc(Br)cc21 do in these assays?
PHOSPHO1 block: -14; eIF4H FP inh: -10; PABP FP inh: inactive

What do the screens show for `CCCCNC(=S)NNC(=O)c1csc(C)c1`?
PHOSPHO1 block: -18; eIF4H FP inh: active; Efa HMGR inh: 1; MLLE-PAM2 inh: -18; PABP FP inh: active

Results for Nc1c(C(=O)c2ccccc2O)cnn1-c1ccc(S(=O)(=O)N2CCOCC2)cc1[N+](=O)[O-] ?
PHOSPHO1 block: -14; eIF4H FP inh: -2; Efa HMGR inh: -4; PABP FP inh: inactive

How did Cc1cc(NC(=O)CCSc2ccc(Cl)cc2)no1 do in these assays?
PHOSPHO1 block: 62*; eIF4H FP inh: 7; Efa HMGR inh: -2; MLLE-PAM2 inh: 7; PABP FP inh: inactive

How did Cc1ccc(NS(=O)(=O)c2ccc3c(c2)NC(=O)CC(=O)N3)cc1C do in these assays?
PHOSPHO1 block: 24; eIF4H FP inh: -1; Efa HMGR inh: 9.9*; MLLE-PAM2 inh: 15; PABP FP inh: inactive

What do the screens show for `O=C(O)c1ccc(-c2ccc(/C=c3/sc4nc5ccccc5n4c3=O)o2)cc1Cl`?
PHOSPHO1 block: 31; eIF4H FP inh: 78; MLLE-PAM2 inh: -70; PABP FP inh: active

How did CCCOc1ccc(C(=O)Nc2ccc(N(C)C)cc2)cc1 do in these assays?
PHOSPHO1 block: 11; eIF4H FP inh: -1; Efa HMGR inh: -10; MLLE-PAM2 inh: 5; PABP FP inh: inactive

How did Cc1nnc(SCC(=O)NC(=O)Nc2ccc3c(c2)OCCO3)n1N do in these assays?
PHOSPHO1 block: 10; eIF4H FP inh: 0; MLLE-PAM2 inh: 2; PABP FP inh: inactive

Results for Cc1ccc(C2=NNC(C(O)C(O)C(O)C(O)CO)S2)cc1 (stereo not given) ?
PHOSPHO1 block: 90*; eIF4H FP inh: -7; Efa HMGR inh: -2; MLLE-PAM2 inh: 18; PABP FP inh: inactive

What do the screens show for `CCOc1ccc(NC(=S)N2CCN(S(=O)(=O)c3ccc(OC)cc3)CC2)cc1`?
PHOSPHO1 block: 18; eIF4H FP inh: 1; MLLE-PAM2 inh: -112; PABP FP inh: inactive

How did CCOC(=O)c1cnc(-n2nc(C)cc2C)[nH]c1=O do in these assays?
PHOSPHO1 block: -12; eIF4H FP inh: -7; MLLE-PAM2 inh: 4; PABP FP inh: inactive

How did COc1ccc(S(=O)(=O)/N=C2/NC(=O)/C(=C/c3ccco3)S2)cc1 do in these assays?
PHOSPHO1 block: 0; eIF4H FP inh: 92; Efa HMGR inh: -2; MLLE-PAM2 inh: -3; PABP FP inh: inactive

How did CC1CCN(S(=O)(=O)c2ccc(N/N=C(/C#N)C(N)=O)cc2)CC1 do in these assays?
PHOSPHO1 block: 77*; eIF4H FP inh: 6; Efa HMGR inh: -2; MLLE-PAM2 inh: 8; PABP FP inh: inactive

High-throughput results deposited in PubChem BioAssay by several laboratories.
